This is part of a sample that, as a whole, favours compounds with a hit. Of some 83,000 tested, about 20% had one in any assay.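 Cells were grown in 96-well plates and exposed to the test compound at a single concentration for 48 hours; results are reported as percent growth, with values below 10 considered active.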 Unmarked numbers belong to inactive results. Calls of active or inactive are those of the source.

The test system of this assay is HL-60(TB) leukemia. In words: NCI-60 one-dose screen, 48 h (100 = growth as untreated, 0 = no growth, -100 = all killed). The following applies: 10 µM unless noted.
`CCOC(=O)c1c(Nc2ccccc2)nn2c(-c3ccc(Br)cc3)ccnc12`: the growth was 90.6%. The figure for `Cc1cc(C(NC(=O)CCCCCNc2cccc3c2C(=O)N(C2CCC(=O)NC2=O)C3=O)c2ccc3c(c2)OC(F)(F)O3)c(O)c2ncccc12` (stereo not drawn) is 19.7%; for `CC(=O)Nc1nc(C)c(-c2csc(Nc3ccccc3)n2)s1` it is 33.6%.

On to `Oc1ccc(CSc2nnc(-c3ccncc3)o2)c2cccnc12`, for which the growth was 8.26% (active). With `COc1ccc(/C=N/Nc2ccnc3cc(Cl)ccc23)cc1Cl`, the growth is -37.5% (active). The figure for `CCCn1cnc2c(c1=N)C(c1ccc(OC)cc1)c1sc3c(CC)cccc3c1O2` (stereo not drawn) is -12.9% (active). The result for `CCOP(=O)(OCC)OC[C@]12CCC(C)(C)C[C@H]1C1=CC[C@@H]3[C@@]4(C)CC[C@H](OP(=O)(OCC)OCC)C(C)(C)[C@@H]4CC[C@@]3(C)[C@]1(C)CC2` reads 8.99% (active).

As for `CN1CCN(Cc2ccc(NC(=O)c3cncc(C#Cc4cnn5cccnc45)c3)cc2C(F)(F)F)CC1`, the growth is -19% (active).

As for `O=C1[C@H]2Cc3c([nH]c4ccccc34)[C@H](c3ccc(Cl)cc3)N2C(=O)CN1C1CCN(CC2CCCCC2)CC1`, the growth is 47.2%. As for `CCOC(=O)c1cccc(NC2=C(Cl)C(=O)c3nc(C)ccc3C2=O)c1`, the growth is 42%.

For `C/C(=N\NC(=O)CSc1nc2sc3c(c2c(=O)n1-c1ccccc1)CCC(C)C3)c1ccc(Cl)cc1` (stereo not drawn), the growth was 3.75% (active). The figure for `Cc1cc(NS(=O)(=O)c2ccc(NC(=O)CSc3nc4ccccc4c(=O)n3-c3ccccc3)cc2)no1` is 110%; for `Cc1ccc(C2=Nn3c(nnc3-c3ccccc3)SC2)cc1` it is 7.74% (active). With `CCC(=O)Nc1cc(Nc2cc(NC3CC3)n3ncc(C#N)c3n2)ccc1C`, the growth was 5.84% (active). `O=C(COc1ccc(/C=C2\C(=O)Nc3ccc(Cl)cc32)cc1)Nc1ccc(Cl)cc1`: the growth is 57.6%. The result for `COc1ccc(C2CC(c3cccc(Nc4nc(Cl)nc5cc(OC)c(OC)cc45)c3)=Nc3c(N)nc(N)nc3N2)cc1` (stereo not drawn) reads 47.4%; that for `CN(Cc1ccccc1)S(=O)(=O)/N=C1\NC(=O)NC1=C(Cl)Cl`, -29.8% (active); that for `COc1ccc2[nH]cc(/C=N/Nc3nc4ccccc4s3)c2c1`, 39.1%. With `O=C(Nc1ccc(Br)cc1)Nc1nc2ccc([N+](=O)[O-])cc2s1`, the growth was -44.3% (active). The result for `Clc1ccc(N/N=c2/oc3ccccc3cc2-c2cc3ccccc3[nH]2)cc1` reads 88.7%. The figure for `O=C(CSc1nc2sc3c(c2c(=O)n1-c1ccc(Cl)cc1)CCCC3)NNC(=O)Nc1cccc(C(F)(F)F)c1` is 2.24% (active); for `O=C(Nc1cccc(Cl)c1)Nc1nc2ccc([N+](=O)[O-])cc2o1` it is 0.103% (active). The result for `O=C1Nc2ccccc2/C1=C/c1ccc(COCC2CO2)n1-c1ccc(O)cc1` (stereo not drawn) reads 103%; that for `Cc1ccc(-c2nn(-c3ccccc3)cc2/C=C/C(=O)c2ccc(NC(=O)CCCCCCC(=O)NO)cc2)cc1`, 109%; that for `CCNC(=O)Oc1ccc(/C(=C(/C)c2ccc(Cl)cc2)c2ccc(OCCN(C)C)cc2)cc1`, 52.7%. On to `Cc1[nH]nc2ncc(C#Cc3cncc(C(=O)Nc4ccc(CN5CCN(C)CC5)c(C(F)(F)F)c4)c3)cc12`, for which the growth was 13.6%. In the case of `CN1CCN(c2ccc(C(=O)Nc3cccc(-c4cn(-c5ccc(S(N)(=O)=O)cc5)nn4)c3)cc2C(F)(F)F)CC1`, the growth is 77%. For `Cc1cc(C(=O)Nc2sc3c(c2C(N)=O)CCC(=O)C3)ccc1OCCN1CCCCC1`, the growth is 63.3%.

For the origin of these results see PubChem BioAssay (NCI).
